# From PubChem BioAssay (NCI)
# The panel holds about 83,000 compounds, 20% with a hit somewhere; the sample as a whole holds those more often.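 Negative percent growth values reflect cell death: -40 means 40% of the cells present at the start died, and -100 means all died.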 Values without a mark were called inactive. Active and inactive are the calls of the source. How the source made its calls: active means growth percent below 10; inactive means the rest.
# Legend:
# Assay in all cases: NCI-60 one-dose screen, 48 h (100 = growth as untreated, 0 = no growth, -100 = all killed)
# Details in all cases: 10 µM unless noted
# [1] = test system: SK-MEL-2 melanoma
# [2] = test system: EKVX NSCLC
# [3] = test system: SN12C renal
# [4] = test system: UO-31 renal
# [5] = test system: TK-10 renal
# [6] = test system: ACHN renal
# [7] = test system: A498 renal
# [8] = test system: CCRF-CEM leukemia
# [9] = test system: MOLT-4 leukemia
# [10] = test system: SR leukemia
SMILES,growth [1],growth [2],growth [3],growth [4],growth [5],growth [6],growth [7],growth [8],growth [9],growth [10]
Nc1c(C(=O)Nc2cccc3ccccc23)sc2nc3c(cc12)COCC3,49.1%,85.1%,59.9%,77%,96.4%,62.5%,54.2%,23.6%,35%,22.4%
COc1c(O)cc2oc3cc(O[C@@H]4OC(C)[C@@H](O)[C@H](O)C4O)c(CC=C(C)C)c(O)c3c(=O)c2c1CC=C(C)C (stereo not given in full),90.5%,82%,99.7%,80.3%,92.6%,102%,67.9%,83.5%,65.1%,103%
O=c1nc(-c2ccccc2)c2cc(-c3ccc(N4CCCC4)nc3)ccc2[nH]1,37.5%,71.1%,83.9%,63.6%,88.5%,82.6%,46.6%,54.5%,44%,18.2%
COc1ccc(Cl)c([N+](=O)[O-])c1,104%,103%,99%,90.6%,95.8%,107%,113%,109%,95.2%,93.1%
COc1ccc(NC(=O)Nc2ccc(Nc3nc(C)cc(Nc4ccc(C)cc4)n3)cc2)cc1,-61.9% (active),-70.9% (active),-71% (active),-90.5% (active),-95.9% (active),-99.6% (active),107%,-7.9% (active),-35.3% (active),-37.1% (active)
CCCCc1nc(Cl)c(C2CC(c3ccc(Cl)cc3)=NN2c2cc(Cl)cc(Cl)c2)[nH]1 (stereo not given),96%,57.8%,45.4%,52.7%,94.2%,14.2%,84%,51.6%,24.6%,61.8%
C=C1C(=O)O[C@H]2[C@H]1CC/C(COC(=O)N1CCC[C@H]1C(=O)Nc1ccc(OC)c(C(N)=O)c1O)=C\CC[C@@]1(C)O[C@@H]21,66.5%,77%,12.9%,41.2%,-4.11% (active),30.6%,87.9%,-12.6% (active),8.14% (active),13.9%
CC(C)(C)c1ccc2oc(=O)n(SC(Cl)(Cl)Cl)c2c1,93.9%,92.2%,102%,94.9%,92.4%,106%,109%,83.5%,77.2%,92.3%
COC(=O)/C=C1\SC(=Nc2cccc(Cl)c2)N(CCc2c[nH]c3ccccc23)C1=O,40.6%,71.9%,44.5%,58.5%,73.4%,63.9%,61.5%,5.03% (active),-17.6% (active),-7.91% (active)
CC(=O)OCC1SC(OC(C)=O)C(NC(=O)/C=C/CCl)C(OC(C)=O)C1OC(C)=O (stereo not given),79.9%,102%,89.4%,102%,93.8%,92.1%,96.3%,83.7%,88.1%,86.2%
Nc1cccc(C(=O)Nc2ccc3c(O)c(N=Nc4ccc(N=Nc5ccc(S(=O)(=O)O)cc5)cc4)c(S(=O)(=O)O)cc3c2)c1,108%,103%,106%,90.2%,101%,105%,105%,96.6%,84.6%,77.4%
O=C(Nc1ccc(N=Cc2ccccc2O)cc1)NC1C=c2ccccc2=CC1 (stereo not given),102%,106%,102%,81.9%,111%,102%,83.5%,81%,93%,95.1%
C=C(C)[C@@H]1CCC=C2CC[C@]3(C)[C@H](CC[C@@H]4[C@@]5(C)CCCNC(C)(C)[C@@H]5CC[C@]43C)[C@H]21,77.9%,94.6%,65.2%,75.4%,104%,78.7%,101%,40.1%,0.148% (active),-25.7% (active)
N#Cc1ccc(C2C3=C(CCCC3=O)OC3=C2C(=O)c2ccccc2C3=O)cc1 (stereo not given),43.7%,63.1%,12.6%,85.8%,99.7%,66.7%,109%,15.8%,-6.58% (active),60.9%
N#Cc1ccc(N2Cc3cc(Cl)ccc3OC3=C2C(=O)N(Cc2ccc(F)cc2)C3=O)cc1,-46.5% (active),37.4%,-24.9% (active),-85.7% (active),-79.4% (active),-92.9% (active),120%,-20% (active),-34.5% (active),-33.5% (active)
Cc1cc(C)c(NC(=O)c2sc3nc4c(cc3c2N)CCCCCC4)c(C)c1,34.6%,67.8%,68.3%,67.3%,74.2%,72.4%,19.9%,32.8%,36.3%,23.3%
CCc1ccc(OCc2ccccc2C(=O)Nc2ccc3nc(C)cc(N)c3c2)cc1,-83.1% (active),-56.2% (active),-79.7% (active),-98.5% (active),-93.5% (active),-100% (active),-94.3% (active),-53.4% (active),-74.4% (active),-61.2% (active)
N#CCNc1ccc(C(=O)O)cc1,108%,104%,103%,101%,97.4%,111%,106%,99.3%,96.3%,99.2%
O=C(/C(=C/c1ccc([N+](=O)[O-])cc1)SCc1ccc(Cl)cc1)c1ccc(F)cc1,81.3%,59.7%,45.9%,45.8%,94.7%,54%,70.5%,4.66% (active),7.69% (active),0.569% (active)
COc1cc(/C=C/C(=O)c2ccc(NC(=O)CSc3nnc(-c4cc(OC)c(OC)c(OC)c4)n3-c3ccccc3)cc2)cc(OC)c1OC,32.1%,31.3%,41%,-50.3% (active),45.1%,17.9%,-12.1% (active),6.02% (active),5.18% (active),2.13% (active)
Cn1nc(C(F)(F)F)c(-c2cc(C(F)(F)F)cc(C(F)(F)F)c2)c1-c1ccc(OCc2ccc(Cl)cc2)cc1O,-34% (active),7.7% (active),7.93% (active),-1.27% (active),9.29% (active),7.22% (active),-26.9% (active),6.82% (active),-11.7% (active),-4.24% (active)
N#Cc1c(-c2ccc(Cl)cc2)cc(-c2cc3ccccc3o2)nc1SCC(=O)c1ccc(Cl)cc1,91%,116%,94.2%,79.8%,139%,86.9%,111%,106%,95.1%,80.2%
O=C(Nc1nc(-c2ccccc2)cs1)c1cc(-c2ccc(Br)cc2)nc2ccccc12,67%,41.2%,54.9%,17.2%,63.2%,55.4%,-55.9% (active),20.9%,24%,19.5%
C#C[C@@]1(O)[C@@H](CO)O[C@@H](n2cc(-c3ccco3)c3c(N)ncnc32)[C@@H]1O,84.3%,67.3%,71.8%,36.5%,69.1%,90.2%,54.6%,86.9%,32.8%,94.4%
COc1ccc(-c2nc(C#N)c(NCC(c3ccco3)N3CCCC3)o2)cc1 (stereo not given),53.3%,54.2%,49.5%,51.5%,82.1%,43.9%,42.6%,18.4%,29.7%,21.1%
NC(=O)CN1C(=O)c2ccccc2C1=O,108%,104%,97.7%,90.4%,103%,105%,92%,96.6%,99.1%,87.8%
